Out of some 360,000 compounds screened, about 3,900 (1.1%) were called active. Shown is part of a subset that was picked to be rich in actives. Unmarked numbers belong to inactive results.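 How the source made its calls: active means mean replicate inhibition score of at least 50 and every replicate individually at or above 50; inconclusive means only one of the two criteria met; inactive means mean below 50 and not all replicates reaching 50.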
Test: blockers of JRFL envelope-mediated fusion – HeLa-JRFL effector, CEM21 target cells, luciferase, primary screen (AID 651610);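 further: 0% = plate neutral controls and 100% = maraviroc near 300 nM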
Details: HeLa-JRFL Env/CEM21 cell fusion, active compounds read high; at 16.7 µM unless noted

Structure (SMILES)	inhibition
COc1ccc([C@@H]2[C@@H]3C(=O)N(C(C)(C)C)C(=O)[C@@H]3[C@]3(Cc4ccccc4)C(=O)N(c4cccc(Br)c4)C(=O)N23)cc1	33.2% [at 12.3 µM]
CCOC(=O)c1c(NC(=O)CSc2cn(CC)c3ccccc23)sc2c1CCC2	40.8% [at 12.3 µM]
Cc1ccc(-c2cn3cc(C)ccc3n2)cc1	60.5% [at 12.3 µM] (active)
COc1cc(CNCc2ccc(OC)c3ccccc23)cc(OC)c1OC	99.1% [at 12.3 µM] (active)
O=C(NCc1ccc2c(c1)OCO2)C12CC3CC(CC(C3)C1)C2	8.77% [at 12.3 µM]
Cc1ccc(-c2noc(CSc3nnc(-c4ccncc4)n3-c3ccc(F)cc3)n2)cc1	62.8% [at 12.3 µM] (active)
COc1ccccc1-c1cn(CC[C@H]2CC[C@H](NC(=O)Cc3ccccn3)[C@H](CO)O2)nn1	1.37%
C[C@H]1CCCCO[C@@H](CN(C)Cc2ccc(C(=O)O)cc2)[C@@H](C)CN([C@@H](C)CO)C(=O)c2cc(NS(C)(=O)=O)ccc2O1	18.6%
FC(F)(F)c1ccc(-n2cn[nH]c2=S)cc1	2.89% [at 12.3 µM]
COCCCNC(=O)C[C@H]1C[C@@]2(C(=O)OC)C(=C[C@H](C(C)(C)C)O[C@@H]2C)N(Cc2ccc3c(c2)OCO3)C1=O	-14% [at 12.3 µM]
Cn1c(=O)c2c(nc(NCCNC(=O)c3ccco3)n2Cc2ccccc2F)n(C)c1=O	0.989% [at 12.3 µM]
CCC(CC)c1nnc(NC(=O)C2=COCCO2)s1	-12% [at 12.3 µM]
c1ccc(CNc2ncnc3[nH]ncc23)cc1	27.4% [at 12.3 µM]
CSc1ccc(Oc2cccc3c2S(=O)(=O)N([C@H](C)c2ccccc2)C[C@@H](COCc2ccccc2)O3)cc1C	10.8% [at 12.3 µM]
NS(=O)(=O)c1ccc2nc(NC(=O)C3=COCCO3)sc2c1	-13.9% [at 12.3 µM]
CN(C)CC(=O)Nc1ccc2c(c1)[C@H]1C[C@@H](CC(=O)NCc3ccc(-c4ccccc4)cc3)O[C@H](CO)[C@H]1O2	19.8%
CO[C@@H]1CC[C@@H]2CCOc3ccc(C#N)cc3C(=O)N(C)[C@H](C)C(=O)N(C)C[C@@H]1O2	14.7%
O=C(CC1C(=O)NCCN1Cc1ccc(-c2ccccc2)cc1)NCc1ccncc1 (stereo not given)	-0.899% [at 12.3 µM]
COc1ccc(N(CC(=O)Nc2ccc(C)cc2C)S(=O)(=O)c2ccccc2[N+](=O)[O-])c(OC)c1	31.2% [at 12.3 µM]
C[C@H](CO)N1C[C@H](C)[C@@H](CN(C)S(=O)(=O)c2ccc(F)cc2)Oc2c(NC(=O)Nc3ccccc3)cccc2C1=O	-4.04% [at 12.3 µM]
CCCC(=O)Nc1ccc(C(=O)N/N=C/c2ccc[nH]2)cc1	66.2% [at 12.3 µM] (active)
Cc1cc(C(C)(C)C)oc1C(=O)N(CC(=O)NC1CCCC1)Cc1ccc(Cl)cc1	73.7% [at 12.3 µM] (active)
CN1C(=O)c2cc(NC(=O)c3cscn3)ccc2OC[C@H]2O[C@@H](CC(=O)NCC3CC3)CC[C@H]21	-0.83%

Structure (SMILES)	inhibition
COc1ccc(CCNC(=O)CSc2nc(-c3ccc(OC)c(OC)c3)ccc2C#N)cc1	4.49% [at 12.3 µM]
COC(=O)[C@]12C[C@H](CC(=O)NCCC(C)C)C(=O)N(CCc3ccc(OC)c(OC)c3)C1=C[C@H](C(C)(C)C)O[C@@H]2C	14.5% [at 12.3 µM]
CCS(=O)(=O)N[C@@H]1CC[C@@H](CC(=O)NCC2CC2)O[C@H]1CO	-3.04%
C[C@@H]1CN([C@@H](C)CO)C(=O)c2cc(NC(=O)C3CCCCC3)ccc2O[C@@H](C)CCCCO[C@H]1CN(C)C(=O)Nc1ccc2c(c1)OCO2	-19.1%
COc1ccc(NC(=O)N(C)C[C@@H]2Oc3ccc(NC(=O)Cc4cn(C)c5ccccc45)cc3CC(=O)N([C@@H](C)CO)C[C@H]2C)cc1	-18.3%
Cc1cccc(-n2c(=O)c3c(C)c(C)sc3n(CC(N)=O)c2=O)c1	16% [at 12.3 µM]
CN(C)C(=O)c1cccc(-c2cnc3c(NC=O)cc(-c4ccc(C(=O)N5CCOCC5)cc4)cn23)c1	-15.1% [at 12.3 µM]
C[C@H](CO)N1C[C@H](C)[C@H](CN(C)S(=O)(=O)c2cccs2)Oc2ccc(NS(=O)(=O)c3ccccc3)cc2C1=O	37%
C[C@H](CO)N1C[C@H](C)[C@H](CN(C)Cc2ccncc2)Oc2ncc(C#Cc3cccc(F)c3)cc2C1=O	7.42%
CCOC(=O)C1C(C)C(C(C)(C)C)N(S(=O)(=O)c2ccc(C)cc2)C1c1ccccc1 (stereo not given)	77.2% [at 12.3 µM] (active)
COc1cccc(/C=C2\SC(=S)N(CCCC(=O)N3CCOCC3)C2=O)c1	2.26% [at 12.3 µM]
C[C@H](CO)N1C[C@H](C)[C@H](CN(C)S(=O)(=O)c2ccc(F)cc2)Oc2ncc(-c3ccc(F)cc3)cc2C1=O	24.9%
COc1ccc(S(=O)(=O)N(C)C[C@@H]2OCCCC[C@@H](C)Oc3ccc(NS(=O)(=O)c4ccccc4)cc3C(=O)N([C@@H](C)CO)C[C@H]2C)cc1	-2.53%
CCOC(=O)C1=C(CN2CCc3ccccc32)NC(=O)NC1c1cccc([N+](=O)[O-])c1 (stereo not given)	64.3% [at 12.3 µM] (active)
C[C@H]1CN([C@@H](C)CO)C(=O)Cc2cc(NC(=O)C3CC3)ccc2O[C@@H]1CN(C)S(=O)(=O)c1cccs1	-4.09%
O=C(Nc1cccn(Cc2ccccc2Cl)c1=O)NC1CCCCC1	-4.39% [at 12.3 µM]
CCCCCCOc1ccc(OC(=O)c2cccnc2)cc1	58.2% [at 12.3 µM] (active)
COc1ccccc1CNc1nc(Nc2ccccc2Cl)c2sccc2n1	20.5% [at 12.3 µM]
COc1cccc(/C=N/Nc2ncc(C(F)(F)F)cc2Cl)c1O	74.7% [at 12.3 µM] (active)
CCCOc1ccc(F)cc1-c1cc(C(=O)NCc2ccc(F)cc2)[nH]n1	-16.3% [at 12.3 µM]
O=S1(=O)c2c(cccc2N2CCCCC2)O[C@H](COCc2ccccc2)CN1C1CC1	102% [at 12.3 µM] (active)
C[C@H]1CN([C@@H](C)CO)C(=O)Cc2cc(NC(=O)C3CC3)ccc2O[C@H]1CN(C)C(=O)Nc1ccc(C(F)(F)F)cc1	3.78%

Reference: PubChem BioAssay AID651610 (Broad Institute, 2012)
